This passage reports growth results from PubChem BioAssay (NCI).

Compounds without any hit were thinned out: in the full panel of roughly 83,000, 20% have a hit.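 Results are percent growth after 48 hours of single-concentration exposure. 100 means growth as in untreated cells, lower positive values show inhibition; negative values down to -100 show cell death.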 Unmarked numbers belong to inactive results. Calls of active or inactive are those of the source. The calls were made as follows: active = growth percent below 10; inactive = the rest.

Among the test systems are NCI-H23 lung; NCI-H226 lung; NCI-H322M lung; HOP-62 NSCLC; NCI-H460 lung; HOP-92 NSCLC; NCI-H522 lung; A549/ATCC NSCLC; 786-0 renal; COLO 205 colon; DU-145 prostate; K-562 leukemia; MALME-3M melanoma; MDA-MB-231 breast; RXF 393 renal; SF-268 CNS; SF-295 CNS; SF-539 CNS; UACC-257 melanoma; M14 melanoma.
Holding throughout (assay): NCI-60 one-dose screen, 48 h (100 = growth as untreated, 0 = no growth, -100 = all killed)
Common to all, as to settings: 10 µM unless noted

As for `COc1cc(/C=C/C(=O)c2ccc(-n3cc(CN4CCN(c5cc6c(cc5F)c(=O)c(C(=O)O)cn6C5CC5)CC4)nn3)cc2)cc(OC)c1OC`, the growth in the experiment on NCI-H23 lung was 77.6%; with NCI-H226 lung it was 74.8%; in the experiment with NCI-H322M lung, 88.8%; in the experiment with HOP-62 NSCLC, 85.4%; with NCI-H460 lung it was 85.9%; in the experiment on HOP-92 NSCLC, 88%. For the same molecule, the growth in the experiment on NCI-H522 lung is 88%; in the experiment on A549/ATCC NSCLC it was 90.5%; with 786-0 renal it was 72.2%; in the experiment on COLO 205 colon it was 112%; in the experiment with DU-145 prostate it was 92.3%; in the experiment with K-562 leukemia, 60.7%. The growth with MALME-3M melanoma is 87.7%; with MDA-MB-231 breast, 66.4%; with RXF 393 renal, 55.7%; in the experiment on SF-268 CNS it was 77.2%; in the experiment on SF-295 CNS, 81.9%; in the experiment with SF-539 CNS, 82.5%. In addition, the growth in the experiment on UACC-257 melanoma is 90.1%; in the experiment with M14 melanoma, 88.1%.
As to `COc1ccc(NC(=O)CSc2oc(-c3ccccc3)nc2S(=O)(=O)c2ccc(Cl)cc2)c(OC)c1`, the growth was 73% in the experiment with NCI-H23 lung; 1.45% (active) with NCI-H226 lung; 83% in the experiment on NCI-H322M lung; 51% in the experiment with HOP-62 NSCLC; 44.7% in the experiment with NCI-H460 lung; 39.6% in the experiment with HOP-92 NSCLC. Moreover, the growth is 41.4% with NCI-H522 lung; 49.2% in the experiment on A549/ATCC NSCLC; 35.7% in the experiment with 786-0 renal; 82.4% in the experiment with COLO 205 colon; 83.1% with DU-145 prostate; 67.4% in the experiment with K-562 leukemia. The growth in the experiment on MALME-3M melanoma was 57.6%; in the experiment with MDA-MB-231 breast, 47.5%; in the experiment on RXF 393 renal, 16.3%; with SF-268 CNS it was 47.1%; in the experiment on SF-295 CNS it was 53.6%; in the experiment with SF-539 CNS it was 0.354% (active). In addition, the growth with UACC-257 melanoma was 40.7%; in the experiment on M14 melanoma, 77.3%.
As to `CN(Cc1ccccc1)c1nc(Cl)c(C2CC(c3ccc(Cl)cc3)=NN2c2cc(Cl)cc(Cl)c2)s1` (stereo not given), the growth is 94.3% in the experiment with NCI-H23 lung; 102% in the experiment with NCI-H226 lung; 102% with NCI-H322M lung; 91.6% in the experiment with HOP-62 NSCLC; 106% with NCI-H460 lung; 91.6% with HOP-92 NSCLC. Besides, the growth with NCI-H522 lung was 91.3%; in the experiment on A549/ATCC NSCLC, 95%; in the experiment on 786-0 renal, 93.8%; with COLO 205 colon it was 105%; in the experiment on DU-145 prostate it was 109%; with K-562 leukemia, 87%. Further, the growth in the experiment with MALME-3M melanoma was 97.3%; in the experiment with MDA-MB-231 breast, 110%; in the experiment on RXF 393 renal it was 104%; in the experiment with SF-268 CNS, 100%; in the experiment on SF-295 CNS, 95.3%; in the experiment on SF-539 CNS, 106%. Besides, the figures for the growth in the experiment with UACC-257 melanoma and in the experiment on M14 melanoma were 110% and 96.1%, respectively.
`O=C1NCCN1/N=C/c1c(Cl)n(Cc2ccc(Cl)cc2)c2ccccc12`: the growth was 98.2% in the experiment on NCI-H23 lung; 64.8% in the experiment on NCI-H226 lung; 110% in the experiment on NCI-H322M lung; 136% in the experiment with HOP-62 NSCLC; 41.4% in the experiment on NCI-H460 lung; 62.8% in the experiment with HOP-92 NSCLC. The growth with NCI-H522 lung was 93.9%; in the experiment with A549/ATCC NSCLC, 70%; in the experiment on 786-0 renal, 96.5%; in the experiment with COLO 205 colon, 75.2%; in the experiment with DU-145 prostate, 89.4%; in the experiment on K-562 leukemia it was 65.2%. The growth is 150% in the experiment on MALME-3M melanoma; 73.9% with MDA-MB-231 breast; 69.4% in the experiment with RXF 393 renal; 104% in the experiment on SF-268 CNS; 74.2% in the experiment on SF-295 CNS; 87.2% in the experiment on SF-539 CNS. The growth in the experiment with UACC-257 melanoma was 64.6%; with M14 melanoma it was 114%.
`CCCCCN(CCCCC)CC(O)c1c(Cl)ccc2ccccc12` (stereo not given): the growth is 54.1% in the experiment on NCI-H23 lung; 70.4% in the experiment with NCI-H226 lung; 71.2% in the experiment on NCI-H322M lung; 80.5% in the experiment with HOP-62 NSCLC; 66.5% in the experiment with NCI-H460 lung; 68.1% with HOP-92 NSCLC. Further, the growth in the experiment on NCI-H522 lung was 79%; with A549/ATCC NSCLC, 67.6%; in the experiment on 786-0 renal it was 71.7%; in the experiment with COLO 205 colon, 72.9%; in the experiment on DU-145 prostate, 69.4%; in the experiment with K-562 leukemia it was 61.7%. The growth in the experiment on MALME-3M melanoma is 94.7%; in the experiment with MDA-MB-231 breast, 39.7%; in the experiment on RXF 393 renal, 63.1%; in the experiment on SF-268 CNS, 84.7%; with SF-295 CNS it was 71.7%; with SF-539 CNS, 64.2%. Besides, the growth in the experiment on UACC-257 melanoma was 83.1%; in the experiment with M14 melanoma, 72.2%.
As to `COc1ccc(NC(=O)c2ccc(Cl)cc2Cl)cc1`, the growth in the experiment with NCI-H23 lung was 85.3%; in the experiment on NCI-H226 lung, 105%; with NCI-H322M lung it was 103%; with HOP-62 NSCLC, 107%; in the experiment on NCI-H460 lung, 97.8%; with HOP-92 NSCLC it was 104%. The growth in the experiment with NCI-H522 lung is 97.1%; with A549/ATCC NSCLC, 96.5%; in the experiment with 786-0 renal, 93%; with COLO 205 colon, 101%; in the experiment with DU-145 prostate, 95.1%; in the experiment on K-562 leukemia it was 99%. Besides, the growth in the experiment with MALME-3M melanoma is 104%; in the experiment on MDA-MB-231 breast it was 109%; with RXF 393 renal, 108%; in the experiment on SF-268 CNS, 100%; in the experiment on SF-295 CNS it was 102%; in the experiment with SF-539 CNS, 98.9%. In addition, the growth was 96.8% with UACC-257 melanoma and 93.3% with M14 melanoma.
Consider `COC(CCP(=O)(c1ccccc1)c1ccccc1)(C(=O)c1ccccc1)c1ccccc1` (stereo not given), for which the growth in the experiment with NCI-H23 lung is 77.3%; in the experiment on NCI-H226 lung, 85.7%; in the experiment with NCI-H322M lung, 72.8%; in the experiment on HOP-62 NSCLC, 88%; in the experiment with NCI-H460 lung, 50%; with HOP-92 NSCLC it was -8.84% (active). Also, the growth is 28.9% with NCI-H522 lung; 48.1% with A549/ATCC NSCLC; 89.4% with 786-0 renal; 62.4% in the experiment with COLO 205 colon; 111% in the experiment on DU-145 prostate; 9.03% (active) in the experiment on K-562 leukemia. Besides, the growth in the experiment with MALME-3M melanoma was 96.3%; in the experiment on MDA-MB-231 breast it was 73.6%; in the experiment on RXF 393 renal, 76.2%; in the experiment with SF-268 CNS, 86.1%; in the experiment on SF-295 CNS, 32.1%; with SF-539 CNS it was 87.2%. For the same molecule, the growth was 64.3% with UACC-257 melanoma and 63% in the experiment with M14 melanoma.
On to `COc1ccc(-c2nc(SCCC(C)C)nc(N/N=C(/C)c3ccc(N)cc3)c2C#N)cc1`, for which the growth in the experiment on NCI-H23 lung is 92.9%; in the experiment with NCI-H226 lung, 88.9%; in the experiment with NCI-H322M lung, 86%; in the experiment with HOP-62 NSCLC, 89.9%; with NCI-H460 lung it was 101%; in the experiment on HOP-92 NSCLC, 96.8%. For the same molecule, the growth in the experiment on NCI-H522 lung was 90.6%; in the experiment on A549/ATCC NSCLC, 98.4%; in the experiment with 786-0 renal, 97.9%; in the experiment with COLO 205 colon, 109%; in the experiment with DU-145 prostate, 97.1%; in the experiment with K-562 leukemia it was 94.3%. Moreover, the growth in the experiment on MALME-3M melanoma is 104%; in the experiment on MDA-MB-231 breast, 82.3%; in the experiment with RXF 393 renal, 86.2%; in the experiment with SF-268 CNS, 92%; in the experiment with SF-295 CNS, 102%; in the experiment with SF-539 CNS, 87.9%. Moreover, the growth with UACC-257 melanoma was 102%; in the experiment with M14 melanoma, 111%.
